A number with no mark means an inactive call. Inconclusive results are not listed. The source made the active and inactive calls. Unless noted, calls follow the shape of the dose curve; as a rule, active = well fitted curve in the direction sought with a large enough effect; inconclusive = small, poorly fitted or top-dose-only effect, or another doubt; inactive = no such curve, though single readings can be large; an effect the other way counts as inactive or inconclusive.
Assays:
[1] = molecular target: Lysosomal acid glucosylceramidase (Homo sapiens) (UniProt P04062); assay: Glucocerebrosidase-p2 (AID 348; in the data active = potency below about 10 µM; also: potency is read from the fitted curve at half-maximal effect); settings: purified GBA, blue fluorogenic substrate, 40 min
Sequence of Lysosomal acid glucosylceramidase (Homo sapiens) (P04062 whole entry, looked up): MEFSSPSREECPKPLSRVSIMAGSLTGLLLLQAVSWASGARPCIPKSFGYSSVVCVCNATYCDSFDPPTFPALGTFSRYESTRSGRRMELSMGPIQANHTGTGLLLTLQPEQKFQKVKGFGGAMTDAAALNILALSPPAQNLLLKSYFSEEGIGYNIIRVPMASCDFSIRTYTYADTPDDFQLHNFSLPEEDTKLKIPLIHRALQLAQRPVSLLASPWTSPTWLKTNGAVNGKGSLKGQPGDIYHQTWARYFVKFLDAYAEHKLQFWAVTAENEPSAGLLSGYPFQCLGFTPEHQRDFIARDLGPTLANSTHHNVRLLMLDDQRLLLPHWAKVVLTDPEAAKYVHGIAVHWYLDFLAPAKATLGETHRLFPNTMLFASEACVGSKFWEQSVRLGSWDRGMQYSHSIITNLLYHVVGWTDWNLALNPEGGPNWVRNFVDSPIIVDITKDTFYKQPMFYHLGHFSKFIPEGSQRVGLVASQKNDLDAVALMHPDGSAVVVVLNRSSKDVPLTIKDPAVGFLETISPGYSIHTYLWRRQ
Procedure, shortened: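 Normal human glucocerebrosidase (0.2 nM) with blue fluorogenic substrate (80 uM final) in citrate/phosphate pH 5.9 with 10mM sodium taurocholate, 0.01% tween-20; 40 min RT, NaOH/glycine stop; fluorescence Ex 365/Em 440; AC50 from a titration from 0.6 nM upwards.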

[2] = molecular target: Cytochrome P450 1A2 (Homo sapiens) (UniProt P05177); assay: p450-cyp1a2 (AID 410; calls by dose curve; also: potency is read from the fitted curve at half-maximal effect); settings: recombinant CYP1A2, luciferin-ME demethylation, luminescence; series mostly up to 57 µM
Sequence of Cytochrome P450 1A2 (Homo sapiens) (P05177 whole entry, looked up): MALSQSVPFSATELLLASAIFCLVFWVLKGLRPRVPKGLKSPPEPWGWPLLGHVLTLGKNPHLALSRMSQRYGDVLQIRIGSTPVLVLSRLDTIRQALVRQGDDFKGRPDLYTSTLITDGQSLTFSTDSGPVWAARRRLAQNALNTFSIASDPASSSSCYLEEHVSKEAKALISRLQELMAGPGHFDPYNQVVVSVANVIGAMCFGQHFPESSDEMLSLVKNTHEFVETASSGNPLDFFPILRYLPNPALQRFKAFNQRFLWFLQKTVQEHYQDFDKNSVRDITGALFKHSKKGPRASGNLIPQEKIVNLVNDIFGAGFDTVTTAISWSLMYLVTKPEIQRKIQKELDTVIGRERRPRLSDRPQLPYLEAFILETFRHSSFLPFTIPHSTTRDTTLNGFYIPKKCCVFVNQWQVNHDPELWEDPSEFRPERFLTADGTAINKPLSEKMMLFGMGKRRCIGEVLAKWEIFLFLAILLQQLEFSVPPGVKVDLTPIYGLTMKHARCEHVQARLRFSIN
Procedure, shortened: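 O-Demethylation of luciferin 6' methyl ether by human CYP1A2 is monitored as luciferase luminescence. Substrate sits at Km (100uM); enzyme is 20nM. Values are scaled to 57 uM furafylline as maximal inhibition.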

[3] = NFAT Signaling Pathway (AID 444; active = well fitted curve in either direction with a large enough effect, not every such curve was filed as active;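 also: carbachol stimulus at about its EC50 of 1 µM final; % is scaled to controls: 0 for no effect and ±100 for the full control effect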); settings: Jurkat NFAT-bla M1, carbachol, beta-lactamase ratio, 5 h; at 7.69 µM (top of the series) unless noted
Procedure, shortened: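 Jurkat cells carrying an NFAT-driven β-lactamase reporter and co-transfected muscarinic M1 receptor were treated with compound plus carbachol (1 uM final, an EC50 level) for 5 h at 37 °C. CCF4 loading followed for 1 h at RT; 460/530 nm ratio gave %activity.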

[4] = Stat Signaling Pathway (AID 446; active = well fitted curve in either direction with a large enough effect, not every such curve was filed as active;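 also: ME-180 cervical cancer cells given 40 pM IL-6 alongside compound; SIE-controlled beta-lactamase reporter measured as 460/530 nm FRET emission ratio; % is scaled to controls: 0 for no effect and ±100 for the full control effect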); settings: ME-180 SIE beta-lactamase reporter, IL-6 stimulated, 5 h; at 7.69 µM (top of the series) unless noted
Procedure, shortened: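 Normalization used AC90 stimulation (300 pM IL-6) and AC90 inhibition (125 nM pan-JAK inhibitor at 40 pM IL-6). The underlying signal is SIE-driven beta-lactamase in ME-180 cells after 5 h IL-6 exposure with compound.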

[5] = molecular target: Glucocorticoid receptor (Homo sapiens) (UniProt P04150); assay: GR-GFP Redistribution (AID 450;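 active = compounds whose dose series gives a full or clear partial fitted curve of increased nuclear translocation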; also: potency is read from the fitted curve at half-maximal effect); settings: U2OS GR-GFP nuclear translocation, laser cytometry, 2 h
Sequence of Glucocorticoid receptor (Homo sapiens) (P04150 whole entry, looked up, the tested form may be a part): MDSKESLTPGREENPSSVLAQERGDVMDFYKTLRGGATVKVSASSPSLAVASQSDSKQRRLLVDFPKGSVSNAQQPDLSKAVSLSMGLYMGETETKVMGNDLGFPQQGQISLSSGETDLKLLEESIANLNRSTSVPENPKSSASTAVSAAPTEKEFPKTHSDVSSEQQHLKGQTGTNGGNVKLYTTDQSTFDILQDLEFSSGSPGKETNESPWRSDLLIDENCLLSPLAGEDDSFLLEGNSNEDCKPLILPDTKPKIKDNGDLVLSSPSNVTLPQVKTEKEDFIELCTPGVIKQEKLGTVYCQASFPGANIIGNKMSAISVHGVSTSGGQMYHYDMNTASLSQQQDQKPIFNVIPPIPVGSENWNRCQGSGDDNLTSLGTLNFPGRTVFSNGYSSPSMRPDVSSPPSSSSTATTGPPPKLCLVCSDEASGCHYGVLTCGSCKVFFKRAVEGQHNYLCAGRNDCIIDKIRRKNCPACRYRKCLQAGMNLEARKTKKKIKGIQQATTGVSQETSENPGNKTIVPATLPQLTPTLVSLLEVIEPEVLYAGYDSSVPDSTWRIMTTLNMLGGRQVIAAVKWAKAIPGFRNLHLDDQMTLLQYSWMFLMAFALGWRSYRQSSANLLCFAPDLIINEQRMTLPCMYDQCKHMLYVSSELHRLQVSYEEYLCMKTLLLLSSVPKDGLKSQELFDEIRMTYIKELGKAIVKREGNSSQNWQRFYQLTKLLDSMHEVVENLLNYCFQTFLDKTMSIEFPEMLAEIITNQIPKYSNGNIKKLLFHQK

[6] = molecular target: Glucocorticoid receptor (Homo sapiens) (UniProt P04150); assay: GR-EFC Redistribution (AID 451; calls by dose curve; also: potency is read from the fitted curve at half-maximal effect); settings: CHO-K1 GR-EFC translocation, beta-gal luminescence, 2 h
Procedure, shortened: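 CHO-K1 cells stably expressing nuclear-localized β-gal enzyme acceptor and GR fused C-terminally to the enzyme donor fragment; ligand-driven nuclear translocation restores β-gal by complementation. Compounds titrated up to 46 uM final, 2 h at 37 °C; luminescence read.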

[7] = molecular target: Mitogen-activated protein kinase 10 (Mus musculus) (UniProt Q61831); assay: JNK3 AlphaScreen Assay (AID 530; active = well fitted curve in either direction with a large enough effect, not every such curve was filed as active;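 also: kinase came from lysate of stimulated human HepG2 cells; signal reports phosphorylation of biotinylated GST-cJun 1-79 at Ser73 with 10 µM ATP; % is scaled to controls: 0 for no effect and ±100 for the full control effect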); settings: JNK3 lysate, c-Jun phosphorylation; series mostly up to 57.1 µM
Procedure, shortened: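 Phosphorylation of biotinylated GST-cJun(1-79) at Ser73 is measured by AlphaScreen proximity luminescence. Enzyme is JNK3 in HepG2 lysates activated with interleukin-1beta and tumor necrosis factor alpha; ATP is 10 uM final.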

[8] = molecular target: Cytochrome P450 3A4 (Homo sapiens) (UniProt P08684); assay: qHTS Assay for Activators of Cytochrome P450 3A4 (AID 885); settings: recombinant CYP3A4, Luciferin-PPXE luminescence, 60 min; series mostly up to 57.1 µM; also: nearly all actives have a fitted effect of over 65% in size
Sequence of Cytochrome P450 3A4 (Homo sapiens) (P08684 whole entry, looked up): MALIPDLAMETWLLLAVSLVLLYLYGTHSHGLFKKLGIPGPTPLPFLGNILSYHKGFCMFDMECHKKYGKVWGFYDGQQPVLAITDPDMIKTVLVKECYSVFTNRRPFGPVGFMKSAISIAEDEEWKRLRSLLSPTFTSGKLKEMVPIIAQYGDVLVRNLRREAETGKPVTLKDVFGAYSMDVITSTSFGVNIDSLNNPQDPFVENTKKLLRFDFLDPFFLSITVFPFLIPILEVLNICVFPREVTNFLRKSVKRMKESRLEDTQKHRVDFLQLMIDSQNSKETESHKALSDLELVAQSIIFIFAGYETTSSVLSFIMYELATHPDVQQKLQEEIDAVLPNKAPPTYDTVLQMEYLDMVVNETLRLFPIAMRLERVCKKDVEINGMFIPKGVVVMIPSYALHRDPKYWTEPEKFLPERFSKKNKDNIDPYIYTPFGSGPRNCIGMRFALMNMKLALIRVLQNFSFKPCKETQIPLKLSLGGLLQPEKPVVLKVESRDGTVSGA
Procedure, shortened: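 Human CYP3A4 dealkylates Luciferin-PPXE to luciferin, which luciferase detection converts to light. Substrate was at its KM (25uM), buffer 200mM KPO4, reaction 60 min at RT.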

[9] = molecular target: Dual specificity protein kinase CLK4 (Homo sapiens) (UniProt Q9HAZ1); assay: qHTS Assay for Inhibitors of CDC-like Kinase 4 (Kinase-Glo Assay) (AID 1770); settings: recombinant Clk4, Kinase-Glo ATP depletion luminescence; series mostly up to 66.7 µM; also: nearly all actives have a fitted effect of over 65% in size; also: potency is read from the fitted curve at half-maximal effect
Sequence of Dual specificity protein kinase CLK4 (Homo sapiens) (Q9HAZ1 whole entry, looked up): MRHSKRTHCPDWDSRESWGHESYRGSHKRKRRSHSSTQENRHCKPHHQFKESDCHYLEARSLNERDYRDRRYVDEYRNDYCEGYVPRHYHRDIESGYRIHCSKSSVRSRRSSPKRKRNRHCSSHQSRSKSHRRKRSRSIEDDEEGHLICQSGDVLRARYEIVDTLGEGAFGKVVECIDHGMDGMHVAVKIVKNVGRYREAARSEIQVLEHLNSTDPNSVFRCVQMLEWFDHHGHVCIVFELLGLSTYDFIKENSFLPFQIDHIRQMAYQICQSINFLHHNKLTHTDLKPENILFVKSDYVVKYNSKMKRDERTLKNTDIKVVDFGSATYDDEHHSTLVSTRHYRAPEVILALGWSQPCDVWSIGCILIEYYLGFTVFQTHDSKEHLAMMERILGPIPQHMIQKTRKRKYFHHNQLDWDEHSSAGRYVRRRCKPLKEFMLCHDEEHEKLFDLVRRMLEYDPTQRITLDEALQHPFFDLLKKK
Procedure, shortened: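 Recombinant human Clk4 (25 nM) phosphorylated RS repeat peptide (100 uM) with 1 uM ATP in Tris pH 7.5/MgCl2/EGTA/DTT/Triton buffer for 4.5 h at room temperature. Residual ATP was quantified by Kinase-Glo luciferase luminescence.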

[10] = molecular target: Dual specificity protein kinase CLK4 (Homo sapiens) (UniProt Q9HAZ1); assay: qHTS Assay for Inhibitors of CDC-like Kinase 4 (ADP-Glo Assay) (AID 1771); settings: recombinant CLK4, ADP-Glo luminescence; series mostly up to 80 µM; also: nearly all actives have a fitted effect of over 70% in size; also: potency is read from the fitted curve at half-maximal effect
Procedure, shortened: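 Compounds are pin-transferred onto substrate mix (100 uM RS peptide, 1 uM ATP), then 25 nM Clk4 is added. After 1 hr at room temperature, ADP-Glo reagent runs 45 min, detection reagent 30 min, then luminescence is read.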

[11] = molecular target: Dual specificity protein kinase CLK4 (Homo sapiens) (UniProt Q9HAZ1); assay: qHTS Assay for Inhibitors of CDC-like Kinase 4 (ADP-FP Assay) (AID 1795); settings: Transcreener ADP fluorescence polarization; series mostly up to 50 µM; also: nearly all actives have a fitted effect of over 60% in size; also: potency is read from the fitted curve at half-maximal effect
Procedure, shortened: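 Recombinant human Clk4 (6.25 nM) phosphorylated RS repeat peptide (100 uM) with 1 uM ATP in Tris pH 7.5/MgCl2/EGTA/DTT/Triton buffer for one hour. ADP was quantified by Transcreener competitive fluorescence polarization against an ADP calibration curve.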

[12] = molecular target: Ubiquitin carboxyl-terminal hydrolase 1 (Homo sapiens) (UniProt O94782); assay: Inhibitors of USP1/UAF1: Pilot qHTS (AID 504865); settings: purified USP1/UAF1, Ub-rhodamine cleavage fluorescence; series mostly up to 54.9 µM;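 also: rhodamine fluorescence freed from ubiquitin-rhodamine substrate followed over time; top concentration of the series differs between compounds; % is scaled to controls: 0 for no effect and ±100 for the full control effect; nearly all actives have a fitted effect of over 35% in size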
Sequence of Ubiquitin carboxyl-terminal hydrolase 1 (Homo sapiens) (O94782 whole entry, looked up): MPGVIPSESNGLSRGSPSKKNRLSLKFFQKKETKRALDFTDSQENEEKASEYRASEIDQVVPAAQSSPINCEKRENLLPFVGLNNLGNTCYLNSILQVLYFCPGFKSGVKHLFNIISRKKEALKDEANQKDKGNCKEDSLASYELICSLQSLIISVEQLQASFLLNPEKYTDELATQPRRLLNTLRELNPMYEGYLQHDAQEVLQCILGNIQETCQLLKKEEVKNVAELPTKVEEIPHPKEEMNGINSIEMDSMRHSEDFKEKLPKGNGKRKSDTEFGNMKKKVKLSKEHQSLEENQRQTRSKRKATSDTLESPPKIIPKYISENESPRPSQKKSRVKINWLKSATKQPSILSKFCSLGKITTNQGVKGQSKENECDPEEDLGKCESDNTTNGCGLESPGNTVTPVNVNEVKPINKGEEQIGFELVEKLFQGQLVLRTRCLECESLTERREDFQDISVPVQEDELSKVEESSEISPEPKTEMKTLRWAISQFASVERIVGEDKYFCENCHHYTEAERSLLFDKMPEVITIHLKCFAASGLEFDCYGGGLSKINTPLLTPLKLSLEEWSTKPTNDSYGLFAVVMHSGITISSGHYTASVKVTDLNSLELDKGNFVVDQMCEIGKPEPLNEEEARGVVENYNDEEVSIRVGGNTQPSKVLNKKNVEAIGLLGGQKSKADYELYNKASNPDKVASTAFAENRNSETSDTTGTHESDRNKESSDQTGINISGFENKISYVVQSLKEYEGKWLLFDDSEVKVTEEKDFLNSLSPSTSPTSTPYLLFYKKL
Procedure, shortened: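 USP1/UAF1 complex (1nM) preincubated with compound 15 min at room temperature, then Ub-Rho substrate (150nM final) added. Fluorescence read kinetically at 480/540 nm, 6 reads every 60 seconds. Buffer: 50mM HEPES pH 7.8, 0.5mM EDTA, 0.1 mg/ml BSA, 1mM TCEP, 0.01% Tween-20.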

[13] = Primary qHTS for small molecule stabilizers of the endoplasmic reticulum resident proteome: Secreted ER Calcium Modulated Protein (SERCaMP) assay (AID 1508630); settings: SH-SY5Y GLuc-SERCaMP (Gaussia luciferase released on ER calcium loss) secretion, thapsigargin, luminescence; series mostly up to 38.4 µM; also: % is scaled to controls: 0 for no effect and ±100 for the full control effect
Procedure, shortened: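 The SH-SY5Y reporter protocol was run at 3 concentrations up to 38.3 uM (primary) or 11 concentrations (follow-up): 16 h compound, 100 nM thapsigargin for 4 h, then extracellular luciferase luminescence.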

[14] = molecular target: 3',5'-cyclic-AMP phosphodiesterase 4B (Homo sapiens) (UniProt Q07343); assay: qHTS Assay for Inhibitors of PDE-IV (AID 607; active = well fitted activation curve with a large enough effect in the main read-out, with a control signal flat, not every such curve was filed as active; also: potency is read from the fitted curve at half-maximal effect); settings: HEK293 ACTOne CNG channel cells, membrane potential fluorescence; series mostly up to 22.9 µM
Sequence of 3',5'-cyclic-AMP phosphodiesterase 4B (Homo sapiens) (Q07343 whole entry, looked up): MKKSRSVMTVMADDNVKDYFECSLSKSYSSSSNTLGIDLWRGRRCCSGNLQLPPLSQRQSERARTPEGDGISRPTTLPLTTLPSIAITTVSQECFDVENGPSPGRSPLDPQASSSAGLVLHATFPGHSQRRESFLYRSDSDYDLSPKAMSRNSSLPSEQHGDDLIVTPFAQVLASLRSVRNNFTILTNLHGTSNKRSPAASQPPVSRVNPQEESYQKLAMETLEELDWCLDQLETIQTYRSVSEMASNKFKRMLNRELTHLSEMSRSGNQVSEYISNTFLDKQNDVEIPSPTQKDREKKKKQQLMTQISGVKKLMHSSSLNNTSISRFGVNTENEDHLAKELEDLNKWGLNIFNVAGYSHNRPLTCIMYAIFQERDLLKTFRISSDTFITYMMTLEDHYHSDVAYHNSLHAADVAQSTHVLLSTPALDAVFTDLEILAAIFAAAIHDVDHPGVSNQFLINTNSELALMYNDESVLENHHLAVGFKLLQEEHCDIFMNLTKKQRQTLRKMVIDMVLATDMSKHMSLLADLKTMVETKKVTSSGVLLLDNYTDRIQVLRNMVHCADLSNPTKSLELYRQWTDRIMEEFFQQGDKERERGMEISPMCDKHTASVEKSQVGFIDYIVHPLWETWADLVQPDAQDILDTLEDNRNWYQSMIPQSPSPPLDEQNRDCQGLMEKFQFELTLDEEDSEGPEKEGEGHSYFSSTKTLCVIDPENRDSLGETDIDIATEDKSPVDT
Procedure, shortened: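 HEK293 ACTOne cells with CNG channel (1000/well), endogenous PDE4; membrane potential dye, compounds up to 22.9 uM final. Fluorescence Ex 535/Em 590; RO 20-1724 (100 uM final) as reference.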

[15] = qHTS Assay for Identification of Small Molecule Agonists for Hypoxia Response Element Signaling Pathway (AID 914; active = well fitted activation curve with a large enough effect in the signal ratio, with a control signal flat, not every such curve was filed as active; the % refers to the signal ratio; also: potency is read from the fitted curve at half-maximal effect); settings: ME-180 (cervical carcinoma) HRE-bla reporter, beta-lactamase ratio, CoCl2, 17 h; activation: stronger effect = higher value
Procedure, shortened: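 In Opti-MEM containing 0.5% dialyzed FBS and 10 mM HEPES, ME-180 HRE-bla cells received a compound titration and EC50 CoCl2. They were incubated 17 hours, then CCF4-loaded 2.5 hours at room temperature before ratio reading.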

[16] = molecular target: Cytochrome P450 2C9 (Homo sapiens) (UniProt P11712); assay: qHTS Assay for Inhibitors and Substrates of Cytochrome P450 2C9 (AID 883); settings: recombinant CYP2C9, luciferin-H luminescence, 60 min; series mostly up to 57.1 µM; also: potency is read from the fitted curve at half-maximal effect; nearly all actives have a fitted effect of over 60% in size
Procedure, shortened: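 CYP2C9 deoxyluciferin hydroxylation, 37C, 60 min with NADPH regeneration; 10nM enzyme, 100uM Luciferin-H (KM). Glo detection reagent stopped reaction; luminescence normalized to sulphaphenazole (57uM) full inhibition.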

[17] = molecular target: Cytochrome P450 2D6 (Homo sapiens) (UniProt P10635); assay: qHTS Assay for Inhibitors and Substrates of Cytochrome P450 2D6 (AID 891); settings: recombinant CYP2D6, luciferin-ME EGE luminescence; series mostly up to 57.1 µM; also: potency is read from the fitted curve at half-maximal effect; nearly all actives have a fitted effect of over 60% in size
Sequence of Cytochrome P450 2D6 (Homo sapiens) (P10635 whole entry, looked up): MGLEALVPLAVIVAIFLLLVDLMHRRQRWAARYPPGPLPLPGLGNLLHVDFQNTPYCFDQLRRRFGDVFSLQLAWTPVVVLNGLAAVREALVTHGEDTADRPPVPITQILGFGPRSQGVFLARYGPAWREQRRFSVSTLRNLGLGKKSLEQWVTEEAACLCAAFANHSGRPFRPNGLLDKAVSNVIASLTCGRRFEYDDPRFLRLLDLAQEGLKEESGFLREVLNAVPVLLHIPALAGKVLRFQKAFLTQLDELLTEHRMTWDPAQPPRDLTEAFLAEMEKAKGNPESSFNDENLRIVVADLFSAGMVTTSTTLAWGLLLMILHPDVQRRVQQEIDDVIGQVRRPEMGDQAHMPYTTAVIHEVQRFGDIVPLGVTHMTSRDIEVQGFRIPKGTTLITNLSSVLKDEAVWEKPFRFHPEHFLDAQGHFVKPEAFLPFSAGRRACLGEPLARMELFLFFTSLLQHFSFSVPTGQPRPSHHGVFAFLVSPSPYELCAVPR
Procedure, shortened: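 Luminescent read-out of luciferin formed by 5 nM human CYP2D6 demethylating 30 uM Luciferin-ME EGE (Km level) over 60 min at room temperature after NADPH regeneration addition. Data normalized to full inhibition by 1.43 uM quinidine.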

[18] = molecular target: Cytochrome P450 2C19 (Homo sapiens) (UniProt P33261); assay: qHTS Assay for Inhibitors and Substrates of Cytochrome P450 2C19 (AID 899); settings: recombinant CYP2C19, luciferin-H EGE luminescence; series mostly up to 57.1 µM; also: potency is read from the fitted curve at half-maximal effect; nearly all actives have a fitted effect of over 60% in size
Procedure, shortened: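 In 50mM KPO4, the reaction held 5nM enzyme and KM-level (10uM) Luciferin-H EGE; it ran 60 min at 37C after NADPH regeneration and a 10 min compound preincubation. Luminescence values were scaled to 57uM ketoconazole as complete inhibition.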

Row | Structure (SMILES) | Potency [1] [µM] | Potency [2] | activity change, negative = inhibition [3] [%] | activity, negative = inhibition [4] [%] | Potency [5] [µM] | Potency [6] [µM] | Potency [7] | Potency [8] | Potency [9] | Potency [10] | Potency [11] | Potency [12] | outcome [13] | Potency [14] | Potency [15] | Potency [16] | Potency [17] | Potency [18]
1 | COc1ccc(-c2nc3cnc(OC)nc3n(CCc3ccccc3)c2=O)cc1 | > 11.4 | 6.31 µM (active) | 1.97 | 2.61 | > 9.22 | > 46 | inactive | inactive | inactive | inactive | inactive | inactive | inactive |  |  |  |  | 
2 | CN(C)c1ncc2nc(-c3ccc(Cl)cc3)c(=O)n(-c3ccccc3)c2n1 | > 11.4 | 5.01 µM (active) |  |  | > 9.22 | > 46 | inactive |  | inactive | inactive | inactive |  | inactive | 1 µM (active) | 2.51 µM (active) |  |  | 
3 | CN(C)c1ncnc2ccc(-c3ccc4c(c3)OCO4)cc12 | > 11.4 |  | -4.71 | 1.73 | > 46 | > 46 | inactive |  | 0.199 µM (active) | 0.158 µM (active) | 0.1 µM (active) | inactive | inactive | inactive |  |  |  | 
4 | Cn1c(=O)c(CCc2ccccc2)nc2cnc(Nc3ccccc3)nc21 | > 11.4 | 1.26 µM (active) | 1.9 | -11.6 | > 9.22 | > 46 | inactive | inactive | inactive | inactive | inactive | inactive | inactive |  |  |  |  | 
5 | CN(C)c1ncc2nc(-c3ccccc3)c(=O)n(CCc3ccccc3)c2n1 | > 11.4 | 20 µM (active) |  |  | > 9.22 | > 46 |  |  | inactive | inactive | inactive | inactive | inactive | inactive | 3.16 µM (active) | 0.631 µM (active) |  | 
6 | CCNc1ncc2nc(-c3cc(F)cc(F)c3)c(=O)n(CCOC)c2n1 | > 11.4 | 3.16 µM (active) |  |  | > 9.22 | > 46 | inactive | inactive | inactive | inactive | inactive |  | inactive |  |  |  | 0.316 µM (active) | 
7 | O=c1c(CCc2ccccc2)nc2cncnc2n1Cc1ccccc1Cl | > 11.4 | 12.6 µM (active) | -6.53 | -12.1 | > 46 | > 46 | inactive | inactive | inactive | inactive | inactive | inactive | inactive |  |  |  |  | 5.01 µM (active)
